Compounds without any hit were thinned out: in the full panel of roughly 83,000, 20% have a hit.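 Negative percent growth values reflect cell death: -40 means 40% of the cells present at the start died, and -100 means all died.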 A number with no mark means an inactive call. Calls of active or inactive are those of the source. The calls were made as follows: active = growth percent below 10; inactive = the rest.
Assays:
Assay in all cases: NCI-60 one-dose screen, 48 h (100 = growth as untreated, 0 = no growth, -100 = all killed)
Conditions in all cases: 10 µM unless noted
SR leukemia = system: SR leukemia
RPMI-8226 leukemia = system: RPMI-8226 leukemia
OVCAR-8 ovarian = system: OVCAR-8 ovarian
OVCAR-5 ovarian = system: OVCAR-5 ovarian
OVCAR-4 ovarian = system: OVCAR-4 ovarian
SK-OV-3 ovarian = system: SK-OV-3 ovarian
IGROV1 ovarian = system: IGROV1 ovarian
HS 578T breast = system: HS 578T breast
NCI/ADR-RES ovarian = system: NCI/ADR-RES ovarian

Compound	growth (SR leukemia)	growth (RPMI-8226 leukemia)	growth (OVCAR-8 ovarian)	growth (OVCAR-5 ovarian) [%]	growth (OVCAR-4 ovarian) [%]	growth (SK-OV-3 ovarian) [%]	growth (IGROV1 ovarian)	growth (HS 578T breast) [%]	growth (NCI/ADR-RES ovarian)
COC(=O)CCCNCCCn1ccc2cc(NCc3cccc(-c4ccccc4)c3C)ccc21	-14.7% (active)	28.3%	85.2%	85.4	67.6	92.8	67.1%	81.8	79.4%
Cc1ccc([C@H]2c3[nH]c4ccccc4c3C[C@H]3C(=O)N(CCCCCCC(=O)NO)CC(=O)N23)s1	23%	27.9%	44.4%	52.8	79.5	86.3	55.7%	76.6	94.3%
O=C(/C=C/c1ccc(Cl)c(Cl)c1)Nc1ncc(Cc2ccc(Cl)c(Cl)c2)s1	38%	81.2%	44%	59.6	34	77.1	60.6%	76.4	52.8%
Cc1ccc(C(=O)CSc2nnc(-c3ccc(-c4ccc(Cl)cc4)nc3C)o2)cc1	96.5%	96.7%	107%	102	101	98.1	91.6%	102	100%
C/C(=C(/C)C1CC1CCNC1CCC(NC(=O)OC(C)(C)C)CC1)c1ccccc1 (stereo unspecified)	-25.5% (active)	2.74% (active)	81.6%	84.4	78.5	88.8	72.1%	84.1	75.7%
Clc1ccc2[nH]cc(-c3nn4cc(-c5ccncc5)nc4s3)c2c1	28.8%	53.2%	10.6%	98.8	43.2	15.4	44.6%	31.2	2.69% (active)
C=C(C=O)[C@@H]1CC[C@]2(C(=O)O)CC[C@]3(C)C(CC[C@@H]4[C@@](C)(CCC#N)[C@H](C(=C)C=O)CC[C@]43C)[C@@H]12 (stereo partly specified)	0.41% (active)	-8.52% (active)	-9.95% (active)	127	18.7	126	14.6%	47.1	5.79% (active)
CN1CCN(c2ccc(Nc3nc(NCCNS(=O)(=O)c4ccc5ccccc5c4)c4sccc4n3)cc2)CC1	-21.3% (active)	49.8%	60.3%	90.1	82.3	128	82.3%	75	90.3%
CN(C)c1cccc2c(S(=O)(=O)Nc3cccc(-c4csc(NC(=O)CCCCCN5CCN(CCO)CC5)n4)c3)cccc12	-9.78% (active)	47.2%	89%	88.7	92.4	107	86.1%	85.1	103%
Cc1cc(=O)oc2cc(OCCCOc3ccc(/C=C/C(=O)Nc4ccc(Br)cc4)cc3)ccc12	51.8%	75.6%	83.9%	95.4	105	98.2	72.7%	76.3	64.6%
O=C1[C@@H]2Cc3c([nH]c4ccccc34)[C@H](c3ccc(Cl)cc3)N2C(=O)CN1C1CCN(Cc2ccccc2)CC1	4.81% (active)	21.8%	64.4%	85.5	54.4	89.6	43.3%	65.5	52.6%
O=S(=O)(Oc1ccc(-c2cn3ccoc3n2)cc1)c1cccc(C(F)(F)F)c1	100%	94.4%	101%	103	102	117	106%	98.6	106%
O=C(CCCCCCN1CC(=O)N2[C@@H](c3ccc(Cl)s3)c3[nH]c4ccccc4c3C[C@H]2C1=O)NO	14.7%	17%	38.5%	39.3	64.6	78.7	-20.6% (active)	65.5	98.5%
COc1cc(/C=N\NC(=O)c2ccc3nc(-c4ccc(Br)cc4)[nH]c3c2)cc(OC)c1OC	37.9%	10.7%	45.6%	119	74.1	68.3	57.9%	38	95.9%

— PubChem BioAssay (NCI)
